91 compounds from PubChem BioAssay AID463173 (ICCB-Longwood Screening Facility, Harvard Medical School, 2010) can be followed below.

The whole screen tested about 52,000 compounds, of which about 1,700 (3.3%) were called active. Cut-off read from the data, not from the text of the source: active = survival mostly below about 52% (no sharp cut-off); inactive = mostly above about 56%. The sample as a whole holds a higher share of actives than the screen did.

This test deals with Wild type. The test can be described thus: growth inhibition of S. aureus wild type versus tarO mutant, primary screen, teichoic acid synthesis inhibitors, RN4220, OD600 (AID 463173). Particulars: S. aureus RN4220 wild type/DeltatarO growth, OD600, 18 h, hits give low values, screened at 18.75 µg/mL (by protocol).
Take `Cc1cccc(N2CCN(C(=O)c3ccc4c(Cl)c5c(nc4c3)CCCC5)CC2)c1C`: the survival is 88% (inactive).
In the case of `CCc1ccccc1N1CC(c2nc3ccccc3n2CCCOc2ccc(Cl)cc2)CC1=O` (stereo unspecified) it was 29% (inactive); in that of `O=C(Nc1nnc(S(=O)(=O)N2CCCCCC2)s1)c1ccccc1`, 48% (inactive); in that of `CC1CCN(C(c2ccccc2)c2sc3nc(-c4ccco4)nn3c2O)CC1` (stereo unspecified), 68% (inactive).
Consider `CCOC(=O)c1c(NC(=O)COc2cc(C)ccc2C(C)C)sc(C)c1C`, for which the survival was 67% (inactive).
The same measure for `O=C(NCCNCc1ccccc1)c1ccco1`: 115% (inactive); for `Cc1ccc(NC(=O)CN2C(=O)C(C)(C)c3cc(S(=O)(=O)N4CCCCC4)ccc32)c(Br)c1`: 63% (inactive); for `O=C(c1ccc(F)cc1)N1c2ncnn2C2(CCCCC2)[C@@H]2CCCC[C@@H]21`: 82% (inactive).
The same measure for `Brc1ccc(-n2nc(-c3ccccc3)c3cnc4cc5c(cc4c32)OCO5)cc1`: 112% (inactive).
The same measure for `CCCCNC(=O)c1c(C)oc2ncn(CC(C)C)c(=O)c12`: 1% (active); for `CCCCNc1nc2c(c(=O)n(Cc3ccc(Cl)c(Cl)c3)c(=O)n2C)n1C`: 1% (active); for `CCCCN(CC)C(=O)CSc1nc2n[nH]c(C)c2c(=N)n1-c1cccc(OC)c1`: 120% (inactive).
As for `O=C(CSc1nc2c([nH]c3ccccc32)c(=O)n1-c1ccc(F)cc1)NCc1ccc(F)cc1`, the survival is 73% (inactive).
For the compound `Oc1ccccc1C(C#Cc1ccccc1)N1CCOCC1` (stereo unspecified), the survival is 110% (inactive).
The same measure for `CCCCN(CC)CCNC(=O)c1cn(CCOC)c(=O)c2c1c1ccccc1n2C`: 89% (inactive).
The same measure for `CCc1nnc(NC(=O)CSc2nccn2-c2ccc(OC)cc2)s1`: 135% (inactive); for `COC(=O)c1scc(-c2ccc(C)cc2)c1S(=O)(=O)Nc1ccc(F)cc1F`: 72% (inactive); for `CCC(=O)N1CCN(C(=O)CC)C1c1ccccc1`: 99% (inactive).
Take `Cc1cc(-n2c(C)nc3ccccc3c2=O)ccc1NC(=O)C(F)(F)F`: the survival is 69% (inactive).
`Cc1c(NC(=O)C(C)(C)Oc2ccc(Cl)cc2)cccc1-c1nc2ccccc2o1`: the survival was 1% (active).
The same measure for `Cc1c(C(=O)NCc2ccc(F)cc2)oc2ccc(S(=O)(=O)N3CCCCC3)cc12`: 84% (inactive); for `Cc1ccc2nc(SCc3nc(-c4ccc(Cl)cc4)no3)[nH]c2c1`: -4% (active); for `COc1cc(C(=O)Nc2c(C(=O)Nc3ccccc3F)oc3ccccc23)cc(OC)c1OC`: 68% (inactive).
For the compound `Cc1ccc(CS(=O)(=O)c2ncc(Cl)c(C(=O)Nc3nc4ccc(C)cc4s3)n2)cc1`, the survival was 26% (inactive).
The same measure for `O=C(NCC(c1ccco1)S(=O)(=O)c1cccs1)c1ccc(C(F)(F)F)cc1` (stereo unspecified): 83% (inactive).
The same measure for `CCOCCCn1c(SCC(=O)Nc2ccccc2OC)nc2c(oc3ccccc32)c1=O`: 81% (inactive).
In the case of `Cc1cccc(-n2c(SCC(=O)Nc3ccc(C)c(C)c3)nc3n[nH]c(C)c3c2=N)c1` it was 76% (inactive).
With `CC1CCN(C(=O)c2ccc3c(c2)OCCO3)CC1`, the survival is 105% (inactive).
The same measure for `Cc1ccc(C(=O)Nc2c(C(=O)NC(C)(C)C)oc3ccccc23)cc1`: 0% (active); for `Cn1c(=O)c2c(-c3ccccc3)n3c(c2n(C)c1=O)C(c1ccc([N+](=O)[O-])cc1)Nc1ccccc1-3` (stereo unspecified): 21% (inactive).
For the compound `COc1cccc(Cn2cc(C(=O)c3ccccc3)c(=O)c3cc4c(cc32)OCO4)c1`, the survival was 84% (inactive).
The same measure for `N#Cc1ccccc1NC(=O)C(=O)NCC(c1cccnc1)N1CCN(c2ccccc2)CC1` (stereo unspecified): 99% (inactive).
In the case of `Cc1ccc(S(=O)(=O)CCC(=O)N2CCN(c3nc4c(C)c(Cl)ccc4s3)CC2)cc1` it was 68% (inactive); in that of `CCOC(=O)c1c(NC(=O)c2ccc(C)c(C)c2)sc2c1CCCCC2`, 0% (active).
The same measure for `Cc1ccc(Sc2c(C)nn(-c3ccccc3)c2OC(=O)CC(C)C)cc1`: 45% (inactive); for `Cc1nn(-c2ccccc2)c(-n2cccc2)c1C(=O)NCCc1ccc(Cl)cc1`: 2% (active); for `COc1ccc(N2CCN(C(=O)c3cccc(NC(=O)c4nsc5ccccc45)c3)CC2)cc1`: 131% (inactive).
On to `Cc1cccc(-c2nc(CN3CCCC(C(=O)NCCc4ccc(Cl)cc4)C3)c(C)o2)c1` (stereo unspecified), for which the survival is 29% (inactive).
As to `COc1ccc(C(=O)NCC(c2ccco2)S(=O)(=O)c2ccccc2)cc1` (stereo unspecified), the survival is -6% (active).
The same measure for `CCCc1cnc2c(c1SCC(=O)NCc1ccc(C)cc1)c(=O)n(C)c(=O)n2C`: -6% (active); for `CCOC(=O)c1ccccc1NC(=O)CSc1ncc(CO)n1Cc1ccc(C)cc1`: 90% (inactive).
The same measure for `CCc1ccccc1NC(=O)Cn1nc(C(F)(F)F)c2c1CCCC2`: 84% (inactive); for `COc1ccc(-c2nc3sc(CCNC(=O)C(=O)Nc4cc(C)cc(C)c4)c(C)n3n2)cc1`: 89% (inactive).
The same measure for `N=c1nc(N)nc2n1NC(c1ccc(F)cc1)=CS2`: 108% (inactive); for `CCCOCc1cc(CN2CCN(c3ccccc3OC)CC2)c(O)c2ncccc12`: 99% (inactive).
Regarding `CCCn1c(NCc2ccccc2C)nc2ccccc21`, the survival is 95% (inactive).
For the compound `CCOC(=O)N1CCc2c(sc(NCc3cccc(F)c3)c2C(=O)Nc2ccc(OC)cc2OC)C1`, the survival was 68% (inactive).
In the case of `Cc1cc(C)cc(NC(=O)CCCn2c3ccccc3c(=O)c3ccccc32)c1` it was 69% (inactive).
In the case of `COc1ccc(NC(=O)c2cn(-c3ccccc3)nc2-c2ccc(C)cc2)cc1` it was 93% (inactive); in that of `CC(C)N1CCc2nc(SCC(=O)Nc3cccc(F)c3)[nH]c(=O)c2C1`, 83% (inactive); in that of `Cc1cccc(CS(=O)(=O)c2ncc(Cl)c(C(=O)Nc3nc4ccc(F)cc4s3)n2)c1`, 7% (active).
The same measure for `COc1ccc(NC(=O)Nc2cccc(-c3cn4cccnc4n3)c2)cc1`: 77% (inactive).
As for `CCOC(=O)Cc1c(C)nc2c(-c3ccc(Cl)cc3)c(C(F)(F)F)nn2c1C`, the survival was 49% (inactive).
The same measure for `Cc1ccc(NC(=O)CCc2nnc3n(C)c(=O)c4sccc4n23)cc1C`: 72% (inactive); for `O=C(Cc1cccc([N+](=O)[O-])c1)NCc1nc2cccnc2n1Cc1ccc(F)cc1`: 133% (inactive).
The same measure for `CCOc1ccccc1NC(=O)Cc1coc2c(C)c(C)ccc12`: 114% (inactive); for `CCNc1nc(NC(N)=S)nc(NC(C)(C)C)n1`: 112% (inactive).
In the case of `C#CCNc1nc(CC(C)C)nc2c1nnn2Cc1ccccc1` it was 101% (inactive).
`CCOc1ccc(NC(=O)c2cnn(-c3ccc(C)c(C)c3)c2C2CCN(C(=O)OC(C)(C)C)CC2)cc1`: the survival was 89% (inactive).
Take `Cc1cc(OCC(O)CN2CCN(c3cccc(Cl)c3)CC2)ccc1Cl` (stereo unspecified): the survival was 0% (active).
In the case of `COc1ccccc1N1CCN(S(=O)(=O)c2c(C)nc3sc(C)c(C)n3c2=O)CC1` it was 85% (inactive).
The same measure for `Cc1cccc(OCC(=O)Nc2c(C(=O)N3CCN(c4ccccc4)CC3)oc3ccccc23)c1`: 86% (inactive); for `Cc1ccc(-n2c(=O)c3c(C)c(C)sc3n(Cc3ccc(F)cc3Cl)c2=O)cc1C`: 60% (inactive); for `CC(C)OCCCNC(=O)Cc1ccc(NC(=O)N2CCCCc3ccccc32)cc1`: 77% (inactive).
For `CC(=O)c1cc2c(cc1N/C(=N/S(=O)(=O)c1ccc(Br)cc1)c1ccccc1)OCO2`, the survival is 69% (inactive).
In the case of `Cc1ccc2onc(CC(=O)Nc3cccc(C(F)(F)F)c3)c2c1` it was 92% (inactive); in that of `COc1ccc(C2C(=O)N(C3CCC(C)CC3)CC(=O)N2C2CCCC2)cc1OC` (stereo unspecified), -4% (active).
With `COc1ccc(N2CCN(C(=O)c3cc4c(=O)n(Cc5cccs5)ccc4nc3C)CC2)cc1`, the survival was 101% (inactive).
In the case of `COc1ccc(CNC(=O)C(=O)Nc2ccc(OC)cc2OC)cc1` it was 80% (inactive).
Turning to `COc1cc(C2c3c(oc4ccc(C)cc4c3=O)C(=O)N2Cc2ccc(F)cc2)ccc1O` (stereo unspecified), the survival was 83% (inactive).
In the case of `Cc1sc2c(c1C)c(=O)n(CCc1ccccc1)c(=O)n2Cc1cccc(F)c1` it was 9% (active); in that of `CCc1ccccc1N(CC)C(=O)c1cc2c(s1)-c1ccccc1OC2`, 9% (active).
In the case of `Cc1cc(C)n(-c2nc3ccccc3nc2Nc2cccc(C)c2C)n1`, the survival was 7% (active).
The same measure for `COc1ccc(OC)c(NC(=O)c2nc(SCc3ccc(F)cc3)ncc2Cl)c1`: 100% (inactive).
The same measure for `CC(C)(C)c1ccc(OCc2nc3ccccc3n2CCOc2ccccc2)cc1`: 7% (active); for `Cc1ccc(NC(=O)CSc2nc3ccccc3nc2N2CCOCC2)cc1`: 59% (inactive); for `COc1ccc(-c2nn3c(-c4ccccc4C)nnc3c3ccccc23)cc1`: -3% (active).
In the case of `COC(=O)CSc1nc2cc(OC)c(OC)cc2cc1C` it was 110% (inactive); in that of `CC(C)c1cnc2c(c1SCC(=O)NC(C)(C)C)c(=O)n(C)c(=O)n2C`, 80% (inactive).
As for `Cn1ncc(Cl)c1C(=O)O`, the survival is 95% (inactive).
The same measure for `CC1CCCN(S(=O)(=O)c2ccc(S(=O)(=O)N(Cc3cccs3)Cc3cccs3)cc2)C1` (stereo unspecified): 112% (inactive).
The same measure for `CC1=C(C(=O)OC2CCCC2)C(c2cccc(Cl)c2Cl)CC(=O)N1` (stereo unspecified): 90% (inactive).
The same measure for `COc1cccc(C(=O)Nc2nc(-c3nnn(-c4cccc(Cl)c4C)c3C)ns2)c1`: -6% (active).
Regarding `CCOC(=O)c1c(C)n(-c2ccccc2)c2ccc(OC(=O)c3cccc(C)c3)cc12`, the survival is 50% (inactive).
For `CCOC(=O)c1c(S(=O)(=O)NCC(=O)N2CCN(c3ccccc3)CC2)c(C)n(C)c1C`, the survival was 112% (inactive).
In the case of `CCN(c1ncnc2c1cnn2-c1cc(Cl)ccc1C)C1CCCCC1` it was 80% (inactive); in that of `CCOC(=O)C1CCN(c2nc3ccccc3nc2Cl)CC1`, -26% (active); in that of `CCOC(=O)c1cc(-c2ccc(C)cc2)nn1Cc1ccccc1`, 0% (active).
Regarding `CCc1nn2c(=O)c(S(=O)(=O)Nc3ccc(Br)cc3F)c(C)nc2s1`, the survival is 61% (inactive).
In the case of `Cc1ccccc1Cn1c(CN2CCC(C(=O)NCCc3ccccc3)CC2)cc2ccccc21` it was 110% (inactive); in that of `O=C(c1ccco1)n1nc(-c2ccccc2)nc1NCc1ccc(F)cc1`, 73% (inactive).
